# Data as given in PubChem BioAssay (EPA / NIEHS).
# Inconclusive results are not listed. The source made the active and inactive calls. How the source made its calls: active means hit-call score of the fitted dose curve at least 0.9, where 1 is the maximum; inconclusive means response in the unintended direction; inactive means score below 0.9.
# Legend:
# [1] = molecular target: human Serotonin, 5-Hydroxytryptamine Receptor 7 (5HT7), HTR7 (gene 3363) (UniProt P34969); assay: NVS_GPCR_h5HT7: NovaScreen (NVS) G Protein-Coupled Receptor Assay for human Serotonin, 5-Hydroxytryptamine Receptor 7 (5HT7) (AID 2283255);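 further: hits reduce specific radioligand binding relative to DMSO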
# In short: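 Radioligand displacement on membranes from CHO cells expressing human 5HT7, 1 h incubation, filter-based scintillation counting. Primary screen used a single 25 uM concentration in duplicate; actives were followed up in concentration series.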
# [2] = molecular target: human Adrenergic, Beta 1 Receptor (Adrb1), ADRB1 (gene 153) (UniProt P08588); assay: NVS_GPCR_hAdrb1: NovaScreen (NVS) G Protein-Coupled Receptor Assay for human Adrenergic, Beta 1 Receptor (Adrb1) (AID 2283258)
# In short: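 Cell-free radioligand displacement on receptor from human neuroepithelioma cells; 2 h after dosing, filter-based scintillation counting. Primary screen in duplicate at 25 uM, actives retested in concentration series; loss of signal vs DMSO baseline.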
# [3] = molecular target: rat Monoamine Oxidase, MAO-B, Central (MAOBC), Maob (gene 25750) (UniProt P19643); assay: NVS_ENZ_rMAOBC: NovaScreen (NVS) Enzymatic Assay for rat Monoamine Oxidase, MAO-B, Central (MAOBC) (AID 2283238)
# In short: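 MAO-B activity in rat brain tissue preparation, cell-free, measured radiometrically by scintillation counting 1.17 h after dosing. Screened in duplicate at 25 uM; actives then in concentration-response up to 50 uM. Loss of signal versus DMSO scored.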
# [4] = molecular target: rat Monoamine Oxidase, MAO-B, Peripheral (MAOBP), Maob (gene 25750) (UniProt P19643); assay: NVS_ENZ_rMAOBP: NovaScreen (NVS) Enzymatic Assay for rat Monoamine Oxidase, MAO-B, Peripheral (MAOBP) (AID 2283242)
# [5] = system: rat Monoamine Oxidase, MAO-A, Central (MAOAC), gene 29253; assay: NVS_ENZ_rMAOAC: NovaScreen (NVS) Enzymatic Assay for rat Monoamine Oxidase, MAO-A, Central (MAOAC) (AID 2283243);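 further: potency refers to inhibition seen as signal drop below DMSO baseline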
# In short: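 Steps: rat brain protein extract dosed with test chemical (25 uM, duplicate, primary); incubated 1.5 h; radiolabelled product separated from substrate and counted. Signal loss versus DMSO scored as inhibition.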
# [6] = molecular target: Adenosine receptor A1 (Bos taurus) (UniProt P28190); assay: NVS_GPCR_bAdoR_NonSelective: NovaScreen (NVS) G Protein-Coupled Receptor Assay for bovine Adenosine Receptor (AdoR), Non-selective Binding (AID 2283244)
# In short: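 Bovine striatal membranes, radioligand displacement binding, 1 h after dosing, filter-based scintillation counting. Screened in duplicate at 25 uM, then concentration-response up to 50 uM; loss of specific binding relative to DMSO.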
# [7] = molecular target: human Adenosine A1 Receptor (AdoRA1), ADORA1 (gene 134) (UniProt P30542); assay: NVS_GPCR_hAdoRA1: NovaScreen (NVS) G Protein-Coupled Receptor Assay for human Adenosine A1 Receptor (AdoRA1) (AID 2283254)
# In short: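 Membranes from human cortical tissue were incubated with radioligand and test chemical for 1 hour, then filtered and counted. Activity was taken as signal loss relative to DMSO, screened at 25 uM in duplicate before concentration-response follow-up.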
# [8] = system: bovine Histamine 1 Receptor (H1), gene 281231; assay: NVS_GPCR_bH1: NovaScreen (NVS) G Protein-Coupled Receptor Assay for bovine Histamine 1 Receptor (H1) (AID 2283246)
# In short: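 Radioligand displacement on bovine cerebellar membranes, 1 h after dosing, filter-based scintillation read-out; loss of signal vs DMSO. Duplicate single-concentration screen at 25 uM, then concentration-response up to 50 uM for hits.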
# [9] = system: guinea pig Leukotriene B4 Receptor (LTB4), gene 100379538; assay: NVS_GPCR_gLTB4: NovaScreen (NVS) G Protein-Coupled Receptor Assay for guinea pig Leukotriene B4 Receptor (LTB4) (AID 2283247)
# In short: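 Radioligand displacement on guinea pig spleen membranes, filter-based scintillation counting 2 h after dosing. Primary duplicate single point at 25 uM; hits over threshold (e.g. 30% inhibition) run in concentration-response up to 50 uM, DMSO baseline.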
# [10] = molecular target: human Serotonin, 5-Hydroxytryptamine Receptor 2A (5HT2A), HTR2A (gene 3356) (UniProt P28223); assay: NVS_GPCR_h5HT2A: NovaScreen (NVS) G Protein-Coupled Receptor Assay for human Serotonin, 5-Hydroxytryptamine Receptor 2A (5HT2A) (AID 2283249)
# In short: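 Human cortex membranes, cell-free radioligand binding; filter-based scintillation read 1.5 h after dosing. Duplicate screen at 25 uM first; displacement of specific binding (loss of signal) versus DMSO.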
# [11] = molecular target: bovine Dopamine Receptor (DR), Non-selective Binding, DRD1 (gene 281125) (UniProt Q95136); assay: NVS_GPCR_bDR_NonSelective: NovaScreen (NVS) G Protein-Coupled Receptor Assay for bovine Dopamine Receptor (DR), Non-selective Binding (AID 2283241)
# In short: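 Bovine striatal membranes; radioligand displacement read by filtration and scintillation counting 1 h after dosing, loss of signal vs DMSO. Screened in duplicate at 25 uM, then concentration-response for hits.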
# [12] = system: guinea pig Muscarinic, Peripheral (Mperiperal) Receptor, Non-selective Binding, gene 100379235; assay: NVS_GPCR_gMPeripheral_NonSelective: NovaScreen (NVS) G Protein-Coupled Receptor Assay for guinea pig Muscarinic, Peripheral (Mperiperal) Receptor, Non-selective Binding (AID 2283250)
# In short: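 Guinea pig bladder membranes, radioligand binding read 1 h after dosing by filter scintillation counting; loss of signal vs DMSO. Primary duplicate screen at 25 uM, then concentration-response up to 50 uM.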
# [13] = molecular target: guinea pig Opioid, Kappa 1 Receptor (OpiateK), OPRK1 (gene 100135587) (UniProt P41144); assay: NVS_GPCR_gOpiateK: NovaScreen (NVS) G Protein-Coupled Receptor Assay for guinea pig Opioid, Kappa 1 Receptor (OpiateK) (AID 2283252);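 further: radioligand displacement from kappa opioid receptor in guinea pig cerebellar membranes; active means reduced radioligand binding relative to DMSO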
# In short: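 Guinea pig cerebellar membranes, radioligand displacement with filter-based scintillation counting, 2 h after dosing. Primary screen single concentration 25 uM in duplicate; actives retested in concentration series; loss of binding fitted versus DMSO.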
# [14] = molecular target: human Adenosine A2a Receptor (AdoRA2a), ADORA2A (gene 135) (UniProt P29274); assay: NVS_GPCR_hAdoRA2a: NovaScreen (NVS) G Protein-Coupled Receptor Assay for human Adenosine A2a Receptor (AdoRA2a) (AID 2283256)
# In short: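 Radioligand displacement on HEK293-derived membrane protein, cell-free; filter-based scintillation counting 1.5 hours after dosing, loss of signal vs DMSO. Single-point duplicate screen at 25 uM, actives retested in concentration series.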
# [15] = NVS_GPCR_bNPY_NonSelective: NovaScreen (NVS) G Protein-Coupled Receptor Assay for bovine Neuropeptide Y (NPY) Receptor, Non-selective Binding (AID 2283245)
# In short: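 Bovine hippocampal membranes incubated 1 hour with radioligand and test chemical. Bound ligand measured by filter-based scintillation counting. Single-concentration screen at 25 uM in duplicate, then concentration-response up to 50 uM.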
# [16] = system: bovine Angiotensin II Receptor Type 2 (AT2), gene 407157; assay: NVS_GPCR_bAT2: NovaScreen (NVS) G Protein-Coupled Receptor Assay for bovine Angiotensin II Receptor Type 2 (AT2) (AID 2283240)
# In short: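 Radioligand displacement on bovine cerebellar membranes, 1 hour incubation, filter-based scintillation counting; loss of signal vs DMSO. Duplicate single-point screen at 25 uM, then concentration-response to 50 uM maximum.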
# [17] = molecular target: guinea pig Leukotriene D4 Receptor (LTD4), CYSLTR1 (gene 100135514) (UniProt Q2NNR5); assay: NVS_GPCR_gLTD4: NovaScreen (NVS) G Protein-Coupled Receptor Assay for guinea pig Leukotriene D4 Receptor (LTD4) (AID 2283248)
# In short: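 Radioligand displacement on guinea pig lung membranes, 1 h incubation, filtration and scintillation counting; DMSO as negative control. Duplicate 25 uM primary screen, then singleton concentration-response up to 50 uM.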
# [18] = molecular target: human Serotonin, 5-Hydroxytryptamine Receptor 5A (5HT5A), HTR5A (gene 3361) (UniProt P47898); assay: NVS_GPCR_h5HT5A: NovaScreen (NVS) G Protein-Coupled Receptor Assay for human Serotonin, 5-Hydroxytryptamine Receptor 5A (5HT5A) (AID 2283251)
# In short: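 Cell-free radioligand displacement binding on HEK293-derived membrane protein, 1 h incubation, filter-based scintillation counting. Primary screen in duplicate at 25 uM, actives followed in concentration series; loss of signal fitted versus DMSO.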
# [19] = molecular target: human Serotonin, 5-Hydroxytryptamine Receptor 6 (5HT6), HTR6 (gene 3362) (UniProt P50406); assay: NVS_GPCR_h5HT6: NovaScreen (NVS) G Protein-Coupled Receptor Assay for human Serotonin, 5-Hydroxytryptamine Receptor 6 (5HT6) (AID 2283253)
# In short: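 Radioligand binding to 5HT6 in HEK293-derived membranes, cell-free, 1 h after dosing; bound ligand measured by filter-based scintillation counting. Primary screen in duplicate at 25 uM; actives retested in concentration series.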
# [20] = molecular target: human Adrenergic, Alpha 2A Receptor (Adra2A), ADRA2A (gene 150) (UniProt P08913); assay: NVS_GPCR_hAdra2A: NovaScreen (NVS) G Protein-Coupled Receptor Assay for human Adrenergic, Alpha 2A Receptor (Adra2A) (AID 2283257)
# In short: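 Radioligand filter-binding was run on HT29-derived membranes, cell-free, read by scintillation counting 1 h after dosing. Primary screening was in duplicate at 25 uM, with concentration series in follow-up. Loss of signal versus DMSO indicates displacement.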
# Chain of Adenosine receptor A1 (Bos taurus) (P28190 whole entry, looked up): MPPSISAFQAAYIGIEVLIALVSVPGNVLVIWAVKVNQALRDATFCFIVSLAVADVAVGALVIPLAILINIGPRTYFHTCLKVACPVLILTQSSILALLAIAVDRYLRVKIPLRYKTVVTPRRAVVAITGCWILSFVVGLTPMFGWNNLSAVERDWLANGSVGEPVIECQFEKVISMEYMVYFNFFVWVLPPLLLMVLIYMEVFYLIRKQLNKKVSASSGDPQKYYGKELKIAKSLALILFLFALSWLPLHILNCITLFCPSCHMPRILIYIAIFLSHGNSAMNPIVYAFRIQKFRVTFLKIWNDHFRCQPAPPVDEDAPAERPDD
# Chain of guinea pig Opioid, Kappa 1 Receptor (OpiateK), OPRK1 (gene 100135587) (P41144 whole entry, looked up): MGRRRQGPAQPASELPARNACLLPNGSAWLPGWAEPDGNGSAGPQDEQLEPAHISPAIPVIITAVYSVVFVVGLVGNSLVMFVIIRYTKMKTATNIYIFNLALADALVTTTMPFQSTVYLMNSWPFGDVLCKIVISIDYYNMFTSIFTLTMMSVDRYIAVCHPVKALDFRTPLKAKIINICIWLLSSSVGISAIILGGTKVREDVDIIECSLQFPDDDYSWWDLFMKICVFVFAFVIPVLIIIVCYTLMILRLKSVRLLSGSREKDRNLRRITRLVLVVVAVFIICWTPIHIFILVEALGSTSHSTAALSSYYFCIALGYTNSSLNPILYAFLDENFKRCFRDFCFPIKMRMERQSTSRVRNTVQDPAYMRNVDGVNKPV
# Chain of rat Monoamine Oxidase, MAO-B, Central (MAOBC), Maob (gene 25750) (P19643 whole entry, looked up): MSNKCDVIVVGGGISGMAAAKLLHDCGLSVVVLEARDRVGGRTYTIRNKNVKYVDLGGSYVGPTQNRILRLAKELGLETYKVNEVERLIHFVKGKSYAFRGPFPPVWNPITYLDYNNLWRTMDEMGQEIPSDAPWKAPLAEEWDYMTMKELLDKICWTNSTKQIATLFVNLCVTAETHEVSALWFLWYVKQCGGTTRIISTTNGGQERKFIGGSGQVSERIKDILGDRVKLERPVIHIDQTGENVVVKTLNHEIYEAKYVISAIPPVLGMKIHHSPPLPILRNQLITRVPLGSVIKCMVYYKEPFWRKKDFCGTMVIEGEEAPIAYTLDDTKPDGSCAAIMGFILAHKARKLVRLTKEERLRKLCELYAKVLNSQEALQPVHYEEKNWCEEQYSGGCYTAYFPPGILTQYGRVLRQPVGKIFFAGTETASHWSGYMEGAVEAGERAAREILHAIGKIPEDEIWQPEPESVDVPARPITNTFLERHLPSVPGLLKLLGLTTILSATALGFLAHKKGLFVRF
# Chain of rat Monoamine Oxidase, MAO-B, Peripheral (MAOBP), Maob (gene 25750) (P19643 whole entry, looked up): as above
# Chain of human Adrenergic, Beta 1 Receptor (Adrb1), ADRB1 (gene 153) (P08588 whole entry, looked up): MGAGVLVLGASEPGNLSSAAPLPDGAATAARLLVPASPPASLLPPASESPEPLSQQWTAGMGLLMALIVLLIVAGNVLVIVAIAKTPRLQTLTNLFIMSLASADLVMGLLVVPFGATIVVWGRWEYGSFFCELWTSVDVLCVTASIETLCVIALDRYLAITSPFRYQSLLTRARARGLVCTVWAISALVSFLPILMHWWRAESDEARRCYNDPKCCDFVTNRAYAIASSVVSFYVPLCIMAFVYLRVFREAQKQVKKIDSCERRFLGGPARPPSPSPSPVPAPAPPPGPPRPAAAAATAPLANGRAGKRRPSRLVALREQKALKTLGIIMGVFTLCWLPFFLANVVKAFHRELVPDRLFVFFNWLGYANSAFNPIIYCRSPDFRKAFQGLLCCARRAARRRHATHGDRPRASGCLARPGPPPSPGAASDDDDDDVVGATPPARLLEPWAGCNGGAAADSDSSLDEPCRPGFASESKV
# Chain of human Serotonin, 5-Hydroxytryptamine Receptor 6 (5HT6), HTR6 (gene 3362) (P50406 whole entry, looked up): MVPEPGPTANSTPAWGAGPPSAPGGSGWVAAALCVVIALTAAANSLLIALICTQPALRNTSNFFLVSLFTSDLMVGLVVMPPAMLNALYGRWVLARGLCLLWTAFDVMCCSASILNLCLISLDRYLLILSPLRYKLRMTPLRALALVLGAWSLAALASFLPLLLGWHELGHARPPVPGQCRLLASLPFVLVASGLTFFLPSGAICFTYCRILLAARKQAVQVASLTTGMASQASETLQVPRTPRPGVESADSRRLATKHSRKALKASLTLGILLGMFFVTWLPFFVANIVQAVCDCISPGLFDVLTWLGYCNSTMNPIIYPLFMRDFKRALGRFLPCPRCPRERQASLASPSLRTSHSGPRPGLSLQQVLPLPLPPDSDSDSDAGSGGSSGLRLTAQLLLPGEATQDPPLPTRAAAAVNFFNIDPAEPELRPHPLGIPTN
# Chain of human Serotonin, 5-Hydroxytryptamine Receptor 7 (5HT7), HTR7 (gene 3363) (P34969 whole entry, looked up): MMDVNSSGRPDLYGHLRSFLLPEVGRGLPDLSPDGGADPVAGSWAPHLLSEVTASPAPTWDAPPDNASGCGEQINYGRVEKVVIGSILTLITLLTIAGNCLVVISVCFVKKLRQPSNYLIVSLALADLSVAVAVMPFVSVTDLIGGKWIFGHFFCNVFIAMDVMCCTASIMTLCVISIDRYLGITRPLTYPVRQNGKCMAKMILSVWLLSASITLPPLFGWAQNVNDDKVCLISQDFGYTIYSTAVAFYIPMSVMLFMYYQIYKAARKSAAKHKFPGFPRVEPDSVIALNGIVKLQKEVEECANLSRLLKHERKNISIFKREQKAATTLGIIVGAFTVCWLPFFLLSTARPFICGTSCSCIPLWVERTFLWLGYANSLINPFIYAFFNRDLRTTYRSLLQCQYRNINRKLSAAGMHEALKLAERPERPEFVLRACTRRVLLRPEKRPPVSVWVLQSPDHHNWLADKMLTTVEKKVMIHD
# Chain of human Serotonin, 5-Hydroxytryptamine Receptor 2A (5HT2A), HTR2A (gene 3356) (P28223 whole entry, looked up): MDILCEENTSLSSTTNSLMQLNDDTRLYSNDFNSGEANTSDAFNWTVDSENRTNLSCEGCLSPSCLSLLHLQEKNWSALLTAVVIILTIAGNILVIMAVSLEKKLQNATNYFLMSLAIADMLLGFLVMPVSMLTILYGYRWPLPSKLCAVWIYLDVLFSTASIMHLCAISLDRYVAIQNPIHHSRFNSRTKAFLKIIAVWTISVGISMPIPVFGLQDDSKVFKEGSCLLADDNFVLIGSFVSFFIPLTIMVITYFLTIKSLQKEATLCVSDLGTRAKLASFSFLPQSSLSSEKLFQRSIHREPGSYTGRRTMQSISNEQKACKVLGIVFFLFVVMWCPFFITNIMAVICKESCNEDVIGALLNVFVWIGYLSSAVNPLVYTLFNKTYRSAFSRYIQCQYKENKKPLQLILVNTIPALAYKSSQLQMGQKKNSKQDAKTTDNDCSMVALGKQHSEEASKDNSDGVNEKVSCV
# Chain of human Adenosine A1 Receptor (AdoRA1), ADORA1 (gene 134) (P30542 whole entry, looked up): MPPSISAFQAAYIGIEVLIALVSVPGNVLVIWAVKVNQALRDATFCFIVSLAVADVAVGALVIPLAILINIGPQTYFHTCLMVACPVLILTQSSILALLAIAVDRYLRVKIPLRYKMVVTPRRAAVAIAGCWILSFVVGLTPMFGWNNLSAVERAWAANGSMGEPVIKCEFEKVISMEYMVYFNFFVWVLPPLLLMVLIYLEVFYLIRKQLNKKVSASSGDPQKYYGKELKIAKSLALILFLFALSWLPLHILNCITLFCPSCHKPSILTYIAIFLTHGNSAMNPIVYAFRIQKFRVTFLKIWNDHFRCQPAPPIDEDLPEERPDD
# Chain of human Adenosine A2a Receptor (AdoRA2a), ADORA2A (gene 135) (P29274 whole entry, looked up): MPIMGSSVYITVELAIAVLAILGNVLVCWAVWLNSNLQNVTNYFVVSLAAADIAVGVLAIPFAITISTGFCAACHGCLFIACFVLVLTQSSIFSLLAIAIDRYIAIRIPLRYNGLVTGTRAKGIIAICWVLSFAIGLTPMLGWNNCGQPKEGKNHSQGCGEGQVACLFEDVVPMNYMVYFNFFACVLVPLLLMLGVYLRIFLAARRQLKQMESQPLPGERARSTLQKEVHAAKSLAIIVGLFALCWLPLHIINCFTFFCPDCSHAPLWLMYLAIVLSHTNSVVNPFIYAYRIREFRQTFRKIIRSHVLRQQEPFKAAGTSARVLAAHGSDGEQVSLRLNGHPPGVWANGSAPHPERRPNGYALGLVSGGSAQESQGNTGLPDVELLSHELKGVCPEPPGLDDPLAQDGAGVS
# Chain of bovine Dopamine Receptor (DR), Non-selective Binding, DRD1 (gene 281125) (Q95136 whole entry, looked up): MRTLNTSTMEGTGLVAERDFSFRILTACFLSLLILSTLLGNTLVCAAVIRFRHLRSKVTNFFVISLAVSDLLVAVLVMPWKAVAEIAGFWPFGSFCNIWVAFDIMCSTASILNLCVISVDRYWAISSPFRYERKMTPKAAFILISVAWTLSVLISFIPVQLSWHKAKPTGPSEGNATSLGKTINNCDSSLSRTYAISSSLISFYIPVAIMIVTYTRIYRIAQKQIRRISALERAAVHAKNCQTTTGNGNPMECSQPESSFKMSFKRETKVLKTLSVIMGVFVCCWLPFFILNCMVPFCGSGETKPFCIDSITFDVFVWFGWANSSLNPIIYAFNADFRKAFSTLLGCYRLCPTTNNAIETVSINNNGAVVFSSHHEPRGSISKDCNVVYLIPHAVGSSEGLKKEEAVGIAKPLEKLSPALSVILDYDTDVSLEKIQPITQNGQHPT
smiles,measurement,setting,value
CCCCCCCCOC(=O)c1ccc(C(=O)OCCCCCCCC)c(C(=O)OCCCCCCCC)c1,outcome,[1],inactive
same,outcome,[2],inactive
Nc1ccc(N=Nc2ccccc2)cc1,AC50,[3],25 µM (active)
same,outcome,[4],inactive
same,AC50,[5],10.6 µM (active)
same,AC50,[6],25 µM (active)
same,outcome,[7],inactive
CN(C)[C@@H]1C(=O)C(C(N)=O)=C(O)[C@@]2(O)C(=O)C3=C(O)c4c(O)cccc4[C@@](C)(O)[C@H]3C[C@@H]12,outcome,[3],inactive
C[C@]12C=CC3=C4CCC(=O)C=C4CC[C@H]3[C@@H]1CC[C@@H]2O,outcome,[8],inactive
same,AC50,[9],2.88 µM (active)
COP(=S)(OC)SCN1C(=O)c2ccccc2C1=O,outcome,[3],inactive
same,outcome,[10],inactive
same,AC50,[7],13.7 µM (active)
ClC1=C(Cl)[C@]2(Cl)[C@H]3[C@H]([C@@H]4C=C[C@H]3C4)[C@@]1(Cl)C2(Cl)Cl,outcome,[4],inactive
O=C(N[C@H](c1ccccc1)[C@@H]1CN2CCC1CC2)c1c(Cl)ccc(C(F)(F)F)c1Cl,AC50,[11],29.1 µM (active)
same,AC50,[5],37.5 µM (active)
same,AC50,[10],37.5 µM (active)
same,outcome,[12],inactive
same,AC50,[13],0.0235 µM (active)
same,AC50,[1],28.5 µM (active)
same,AC50,[2],37.5 µM (active)
CCN(CC)CCO,outcome,[1],inactive
Nc1ccc(Cl)cc1N,outcome,[5],inactive
same,outcome,[6],inactive
same,AC50,[14],2.4 µM (active)
Nc1ccc(Oc2ccc(N)cc2)cc1,AC50,[5],11.3 µM (active)
O=C(Nc1ccccc1)c1ccccc1I,outcome,[15],inactive
Clc1ccc(Cl)c(Cl)c1,outcome,[4],inactive
CC(C)(C)OOC(=O)c1ccccc1,outcome,[3],inactive
CCCCCCCCCCCCCN1CC(C)OC(C)C1 (stereo unspecified),outcome,[6],inactive
CCC[CH2][Sn]([Cl])([CH2]CCC)[CH2]CCC,AC50,[16],18.2 µM (active)
same,AC50,[11],9.14 µM (active)
same,AC50,[15],3.07 µM (active)
same,AC50,[9],15.8 µM (active)
same,AC50,[17],1.86 µM (active)
same,AC50,[10],32.6 µM (active)
same,AC50,[12],9.81 µM (active)
same,AC50,[18],2.07 µM (active)
same,AC50,[13],14.5 µM (active)
same,AC50,[19],5.51 µM (active)
same,AC50,[7],25 µM (active)
same,AC50,[1],0.354 µM (active)
same,AC50,[14],6.46 µM (active)
same,AC50,[20],3.65 µM (active)
same,AC50,[2],1.25 µM (active)
Cc1cc(N=Nc2ccccc2C)ccc1N,AC50,[3],25 µM (active)
same,outcome,[4],inactive
same,outcome,[8],inactive
CC(C)(C)C(O)(CCc1ccc(Cl)cc1)Cn1cncn1 (stereo unspecified),outcome,[10],inactive
CCCCCOC(=O)c1ccccc1C(=O)OCCCCC,outcome,[13],inactive
same,outcome,[19],inactive
same,outcome,[2],inactive
O=[N+]([O-])c1ccc(Oc2ccc(Cl)cc2Cl)cc1,outcome,[12],inactive
same,outcome,[19],inactive
same,outcome,[2],inactive
CC(C)N(Cc1ccccc1)C(=O)C(C)(C)C,AC50,[13],15.7 µM (active)
